AmpC inh detg: qHTS Inhibitors of AmpC Beta-Lactamase (assay with detergent) | AmpC hydrolysis of nitrocefin, absorbance 480 nm, 0.01% Triton | Potency, µM (doses to about 114 µM), without a hit: at the top dose activity change, negative = inhibition, actives largely listed as inhibitors | AID 485294, 2010 | P00811 | 370,000 compounds, 0.041% hits;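 also: potency is read from the fitted curve at half-maximal effect; 0% = no-compound wells and -100% = no-enzyme wells; nearly all actives have a fitted effect of over 25% in size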
Target sequence (P00811 whole entry, looked up): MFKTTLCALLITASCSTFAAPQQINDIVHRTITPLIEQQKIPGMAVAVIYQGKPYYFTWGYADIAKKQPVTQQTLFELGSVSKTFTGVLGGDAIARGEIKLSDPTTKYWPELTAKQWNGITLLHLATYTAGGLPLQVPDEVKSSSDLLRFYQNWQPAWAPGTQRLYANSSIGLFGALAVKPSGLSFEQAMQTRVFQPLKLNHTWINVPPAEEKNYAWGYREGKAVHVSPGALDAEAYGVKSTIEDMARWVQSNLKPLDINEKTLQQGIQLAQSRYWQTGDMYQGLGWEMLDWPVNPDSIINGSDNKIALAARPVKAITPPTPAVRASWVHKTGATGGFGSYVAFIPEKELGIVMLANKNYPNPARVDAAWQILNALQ
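20 mM phosphate pH 7.0 + 0.01% (detergent screen) or 0.0001% Triton X-100; 5.3 nM AmpC reagent; cpd preinc 15 min RT; nitrocefin (800 uM stock) to start; A480 q20 s × 4 min; Activity was normalised to no-enzyme and no-compound control wells.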
NS1 inh: qHTS Assay for Inhibitors of Influenza NS1 Protein Function; Potency, µM (highest dose often 46.1 µM), inactives show top-dose activity, positive = more growth; 270,000 compounds, 0.4% hits; AID 2326, 2010; calls by dose curve; also: potency is read from the fitted curve at half-maximal effect; actives are rising curves; nearly all actives have a fitted effect of over 50% in size
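In this qHTS, NS1 from influenza A is expressed in budding yeast, where it slows growth. Cells are switched from glucose to 2% galactose medium (pH 6.0, -URA), treated with compound, and growth recovery is read at OD600.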
Shiga inhibitor: A qHTS for Small Molecule Inhibitors of Shiga Toxin; Vero cells, Shiga toxin protein synthesis inhibition reporter; inhibition, % at 38.7 µM; 290,000 compounds, 9.2% hits; AID 2315, 2010; in the data active = inhibition mostly above about 28%, no sharp cut-off; inactive = mostly below about 43%; also: 0% is about no effect
CHX counter: Cycloheximide Counterscreen for Small Molecule Inhibitors of Shiga Toxin; max response, %; 300,000 compounds, 12% hits; cell reporter, cycloheximide protein synthesis inhibition counterscreen; in the data active = max response mostly above about 13%, no sharp cut-off; inactive = mostly below about 14%; also: read at 38.3 µM for the half of the compounds with a filed dose; 0% is about no effect
AmpC no deterg: qHTS Inhibitors of AmpC Beta-Lactamase (assay without detergent); P00811; AmpC nitrocefin hydrolysis, absorbance 480 nm, 0.0001% Triton; Potency, µM (top dose mostly 57.1 µM), inactives show top-dose activity change, negative = inhibition, actives largely listed as inhibitors; 330,000 compounds, 0.52% hits;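 also: potency is read from the fitted curve at half-maximal effect; plate controls were no compound for no effect and no enzyme for full effect; nearly all actives have a fitted effect of over 20% in size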
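AmpC (5.3 nM in the dispensed reagent) in 20 mM phosphate pH 7.0 with 0.01% (detergent screen) or 0.0001% Triton X-100 was preincubated with compounds for 15 min at room temperature. Nitrocefin was then added from an 800 uM solution, and hydrolysis was followed at 480 nm.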
* = called active by the depositor; ? = inconclusive; nt = no result shown; + = active, no number; [ ] = dose if it differs, or a comment. Many of the other results were omitted from the sample, so hits are more common in it than they were. Unless noted, calls follow the shape of the dose curve; as a rule, active = well fitted curve in the direction sought with a large enough effect; inconclusive = small, poorly fitted or top-dose-only effect, or another doubt; inactive = no such curve, though single readings can be large; an effect the other way counts as inactive or inconclusive.

SMILES	AmpC inh detg	NS1 inh	Shiga inhibitor	CHX counter	AmpC no deterg
Cc1ccccc1CSc1cn(CC(=O)N2CCCCCC2)c2ccccc12	21.1%	nt	nt	nt	nt
CCn1ccnc1CN(C)Cc1cn(-c2cc(C)ccc2C)nc1-c1ccccc1	2.5%	1.6%	12.3	-1.4	209.5%
Cc1occc1C(=O)N/N=C/C1=C(N2CCOCC2)C(=C\c2ccc(Cl)cc2Cl)/CC1	-2.6%	-4.3%	+	16.0*	-44.3%
C(=N\n1cnnc1)/c1cccs1	0.1%	0.8%	-10.3	-5.5	-11.3%
Cc1cccnc1NC(=O)NC(=O)c1ccc(C(C)(C)C)s1	0.2%	-8.1%	63.2*	37.7*	-14.2%
COC(=O)C(NC(=O)c1ccccc1C)(Nc1ncc(S(=O)(=O)c2ccc([N+](=O)[O-])cc2)s1)C(F)(F)F (stereo not drawn)	?	10.0%	4.8	-2.0	-38.9%
COc1cc(/C=C/C(=O)c2ccc3c(c2)OCCO3)cc(Br)c1OCC(=O)N(C)C	-14.7%	-7.6%	-16.0	-9.7	160.9%
Cc1nnc(N2C(=O)C(O)=C(C(=O)c3ccco3)C2c2ccc(C(C)(C)C)cc2)s1 (stereo not drawn)	-8.8%	26.5%	21.3	11.8*	-36.6%
Cn1nc(NC(=O)C(F)(F)F)c2ncc(-c3ccc(Cl)cc3)nc21	-13.8%	0.4%	67.8*	41.2*	-14.0%
CCOc1ccc(N/C=C/C(=O)c2ccc(C)cc2)c([N+](=O)[O-])c1	-3.2%	4.6%	64.4*	41.6*	-23.6%
COc1cccc(N=Nc2ccc3ccccc3c2O)c1	?	-1.2%	58.2*	40.0*	-16.7%
COc1ccccc1CCNC(=O)CNC(=O)c1ccc2ccccc2c1	-13.8%	-15.6%	35.1	-2.1	12.9%
CCOC(=O)c1noc2ncnc(N3CCN(c4ccccc4OC)CC3)c12	28.3%	nt	nt	nt	nt
Cn1cc(C(=O)N/N=C/c2cccc([N+](=O)[O-])c2)c2ccccc21	3.9%	0.2%	21.3	-2.3	-17.8%
Cc1cc(=O)oc2cc(OCC(=O)Nc3nccs3)ccc12	1.5%	-1.7%	74.1*	34.8*	-2.7%
COCc1nc2sc3c(c2c(=O)[nH]1)CCCC3	?	-40.8%	22.5	16.6*	-2.2%
CCCCC1CCC(c2nc(-c3ccccn3)no2)CC1 (stereo not drawn)	-13.5%	-20.8%	177.9*	56.5*	-7.0%
Cc1cccc([N+](=O)[O-])c1	0.7%	nt	nt	nt	-1.5%
Cc1cc(C(=O)Nc2ccc3c(c2)OCCO3)c(C)o1	-2.1%	-18.5%	68.3*	27.8*	-20.7%
Cc1ccc(C)c(N2CCN(C(=O)CSCc3ccccc3Cl)CC2)c1	-3.0%	nt	nt	nt	nt
COc1cc(C(C)=O)ccc1OCC(=O)NCC(c1ccc(F)cc1)N1CCOCC1 (stereo not drawn)	nt	nt	nt	nt	18.6%
c1ccc(-n2cnc3cc(NCc4cccs4)ccc32)cc1	-1.8%	-58.6%	76.6*	87.5*	-28.3%
Cc1cc(C)c(C#N)c(SCc2ccccc2C)n1	?	-17.3%	1.9	-0.4	-16.2%
O=C(CSc1ccc(-c2nc3ccccc3[nH]2)cn1)N1CCN(C(=O)c2ccco2)CC1	-7.8%	-20.9%	11.2	2.0	12.1%
CCOC(=O)c1cccc(NC(=O)CCc2c(C)nn(-c3ccc(N4CCCC4)nn3)c2C)c1	-4.9%	nt	nt	nt	nt
SMILES	AmpC inh detg	NS1 inh	Shiga inhibitor	CHX counter	AmpC no deterg
CCCc1ccc(S(=O)(=O)N(C)S(=O)(=O)c2ccc(F)cc2)cc1	0.1%	?	12.9	-2.8	-23.8%
C=CCNC(=O)c1ccc(-c2nc(-c3ccccc3)cs2)cc1	-0.9%	4.4%	51.5*	32.5*	-18.7%
CC(=O)c1ccc(NC(=S)NC(=O)/C=C/c2ccco2)cc1	?	29.2%	nt	27.3*	-42.1%
CCOc1ccccc1NC(=O)c1cc2c(=O)[nH]c3ccccc3c2s1	1.3%	nt	nt	nt	nt
CC(=O)NCc1cc(Cl)c2cccnc2c1O	-6.5%	nt	nt	nt	-5.7%
CCS(=O)(=O)n1nc(-c2ccc(Cl)cc2)nc1N	0.9%	-5.4%	30.0	14.7	-19.9%
CC1CCc2sc(-c3n[nH]c(=S)o3)cc2C1 (stereo not drawn)	2.7%	-4.5%	41.0*	18.8*	-17.5%
O=C(/C=C/c1cccc([N+](=O)[O-])c1)NCCSc1ccccc1	-3.8%	-3.8%	14.8	17.1*	-35.0%
Cc1cccc(NC(=O)c2ccc(S(=O)(=O)N(C)C)cc2)c1	?	-48.5%	41.1	15.8*	-9.7%
COC(=O)CSc1nc2cc3c(cc2cc1C)OCCO3	2.1%	-240.5%	6.5	2.2	-6.3%
COc1ccc(NC(=O)NCc2cccnc2)cc1	4.7%	12.8%	-10.7	8.0	-8.3%
COc1ccc(CNC(=O)CCS(=O)(=O)c2cc3c(cc2Cl)NC(=O)CO3)cc1	4.4%	1.4%	-0.9	7.8	-19.5%
CCCCCSc1nnc(-c2ccc(Br)cc2)o1	13.4%	nt	nt	nt	nt
CCOc1ccc(CC(=O)NNC(=S)NC)cc1	4.6%	3.1%	-1.8	-0.9	-4.8%
CN(C(=O)c1ccncc1)c1nnc(-c2cnccn2)s1	-10.5%	7.2%	-12.3	-2.4	-41.7%
O=C(Cc1ccccc1[N+](=O)[O-])OCc1cccc([N+](=O)[O-])c1	5.4%	-5.1%	91.7*	31.5*	-15.9%
O=C1OCCN/C1=C\C(=O)c1ccccc1	?	2.8%	-3.0	-1.1	-11.6%
CCOc1ccc(C(=O)Nc2ccc3nc(SCCOc4ccccc4)sc3c2)cc1	21.8%	nt	nt	nt	nt
NC(=O)C1CCN(C(=S)c2ccc(-c3ccc(Br)cc3)o2)CC1	-4.4%	nt	78.5*	36.6*	-45.4%
Cc1cccc(-c2nc3cc([N+](=O)[O-])ccc3o2)c1	7.3%	0.3%	92.2*	36.4*	-11.1%
CC(=O)Oc1ccc(C(=O)Nc2cccc(C(=O)c3ccc(C)c(C)c3)c2)cc1	-6.5%	20.0%	-5.7	-1.0	-17.3%
N#Cc1cc2cc3c(cc2nc1SCC(=O)N1CCOCC1)OCO3	9.4%	-6.3%	83.1*	28.3*	-6.3%
O=C(CCc1ccccc1Cl)NC1CCCN(c2ccc(C(F)(F)F)cn2)C1 (stereo not drawn)	4.2%	-4.7%	-4.9	5.7	3.0%
CCCCN1C(=O)c2ccc(C(=O)NC3=NCCS3)cc2C1=O	-0.7%	-48.4%	33.5	20.2*	1.2%
COc1ccc(NC(=O)C2CCCO2)cc1 (stereo not drawn)	?	5.7%	27.0	16.4*	-13.0%
SMILES	AmpC inh detg	NS1 inh	Shiga inhibitor	CHX counter	AmpC no deterg
COc1ccc(NC(=O)c2cnn(-c3ccccc3)c2C)cc1	-1.9%	-26.4%	nt	36.0*	-26.6%
O=C(N/N=C/c1ccc(O)cc1)/C(=C/c1ccccc1)CCO	0.5%	-1.6%	20.5	14.0*	-9.7%
CCOC(=O)c1ccc(N2C(=O)c3n[nH]c(C)c3C2c2cccc(Br)c2)cc1 (stereo not drawn)	-1.7%	nt	nt	nt	nt
O=C(CSc1ccccc1)NC1=NCCS1	-0.6%	5.2%	44.5	22.2*	-3.6%
CCCCn1nnc(N(C(=O)c2cccs2)C(=O)c2cccs2)n1	1.8%	-43.0%	85.6*	37.0*	-25.1%
CC[C@@H]1CC=C[C@H]2[C@H]1C(=O)N(Cc1ccccc1)[C@H]2c1ccoc1	3.3%	-36.6%	57.5*	12.2*	-7.5%
Cc1ccc2nc(CSc3nnc(NC(=O)C(C)C)s3)cc(=O)n2c1	-4.7%	nt	nt	nt	nt
